# According to paper PMC4336329 (PLoS ONE, 2015):
# Hit rate of the full screen: of about 310,000 compounds, about 14,000 (4.5%) showed an effect of 50% or more. Effects have a minus sign here. For the sample, strong results were picked, then their nearest neighbours and some compounds at random.
# Molecular target: human ether-à-go-go-related gene (hERG) potassium channel (human, UniProt Q12809)
# Test: primary screen, population patch clamp on CHO cells stably expressing hERG; higher = less effect of the substance
# 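Also: peak tail current of the secondary pulse compared with the same well before compound.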
# Chain of human ether-à-go-go-related gene (hERG) potassium channel (Q12809 whole entry, looked up): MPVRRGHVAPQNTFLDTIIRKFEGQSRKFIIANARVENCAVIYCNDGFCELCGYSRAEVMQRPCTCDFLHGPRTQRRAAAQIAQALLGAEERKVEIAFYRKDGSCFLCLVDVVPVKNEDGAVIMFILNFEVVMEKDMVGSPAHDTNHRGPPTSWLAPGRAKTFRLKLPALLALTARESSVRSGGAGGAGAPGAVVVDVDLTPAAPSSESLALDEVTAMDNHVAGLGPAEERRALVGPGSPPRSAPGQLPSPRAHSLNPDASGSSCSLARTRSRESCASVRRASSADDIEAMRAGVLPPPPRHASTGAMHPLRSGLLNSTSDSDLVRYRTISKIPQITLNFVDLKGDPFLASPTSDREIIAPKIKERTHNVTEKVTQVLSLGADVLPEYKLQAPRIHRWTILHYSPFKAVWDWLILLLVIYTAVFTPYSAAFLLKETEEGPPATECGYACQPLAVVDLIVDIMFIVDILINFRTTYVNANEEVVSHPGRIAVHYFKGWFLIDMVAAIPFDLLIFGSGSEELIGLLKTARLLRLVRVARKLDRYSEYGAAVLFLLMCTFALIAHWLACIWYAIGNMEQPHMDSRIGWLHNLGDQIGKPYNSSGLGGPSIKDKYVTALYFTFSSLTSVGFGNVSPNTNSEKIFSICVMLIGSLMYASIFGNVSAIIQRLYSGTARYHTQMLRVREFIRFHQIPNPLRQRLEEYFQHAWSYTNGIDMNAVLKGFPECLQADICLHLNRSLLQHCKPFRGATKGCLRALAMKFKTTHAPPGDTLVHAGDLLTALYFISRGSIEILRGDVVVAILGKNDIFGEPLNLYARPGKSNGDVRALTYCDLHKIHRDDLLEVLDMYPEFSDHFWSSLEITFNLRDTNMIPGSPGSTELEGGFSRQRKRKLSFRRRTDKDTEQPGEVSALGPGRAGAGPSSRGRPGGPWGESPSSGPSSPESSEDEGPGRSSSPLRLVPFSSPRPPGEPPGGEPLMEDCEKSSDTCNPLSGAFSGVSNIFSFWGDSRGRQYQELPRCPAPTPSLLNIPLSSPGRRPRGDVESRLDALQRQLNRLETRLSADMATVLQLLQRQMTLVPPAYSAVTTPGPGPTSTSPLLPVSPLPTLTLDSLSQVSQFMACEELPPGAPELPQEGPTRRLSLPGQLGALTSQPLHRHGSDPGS
row,SMILES,"hERG current change (%, negative = inhibition) at 10uM"
1,CC1Cc2ccccc2N1C(=O)CSc1nnc2n1C(C)(C)Cc1ccccc1-2 (stereo not drawn),-3.06%
2,O=S(=O)(c1ccc(Cl)cc1)N1CCN(Cc2c[nH]c3ccccc23)CC1,-18.8%
3,CCOC(=O)c1ccc(NS(=O)(=O)c2cc3c4c(c2)CCN4C(=O)CC3)cc1,-9.74%
4,Nc1nc(CN2CCCCCC2)nc(Nc2ccccc2)n1,-61.4%
5,CNS(=O)(=O)c1cccc(C(=O)OCC(=O)NCCCc2ccccc2)c1,-5.42%
6,CCn1c(SCC(=O)N2CCCCC2)nc2c1c(=O)n(C)c(=O)n2C,14.3%
7,Cc1ccc(S(=O)(=O)N2CCN(c3ncccn3)CC2)cc1C,13.9%
8,Cc1cccnc1CN1CCN(Cc2nc(Cc3cccc(F)c3)no2)CC1,-29.5%
9,Cc1cccc(OCC(=O)OCC(=O)c2c(N)n(C)c(=O)n(C)c2=O)c1,-13.1%
10,CCN(CC)S(=O)(=O)c1ccc(C(=O)NCCCN=C2NS(=O)(=O)c3ccccc32)cc1,-5.24%
11,CN1CCN(c2ccc(NC(=O)c3ccc(-c4cccc([N+](=O)[O-])c4)o3)cc2)CC1,5.35%
12,COc1ccc(C2Nc3ccccc3C(=O)N2NC(C)=O)c(OC)c1 (stereo not drawn),14.3%
13,Fc1ccc2c(c1)C1C=CCC1C(c1cc3c(cc1Br)OCO3)N2 (stereo not drawn),4.83%
14,OC1CCCN(Cc2cn(Cc3ccccc3)nc2-c2cc3ccccc3o2)C1 (stereo not drawn),-44.7%
15,CSc1ccc(CN2CCC(n3nccc3NC(=O)c3ccccc3C)CC2)cc1,-75%
16,Cc1ccc2c(c1)c(N=NC(N)=S)c(O)n2Cc1ccccc1,-1.71%
17,Cc1cc2c(c(=O)n1Cc1ccccn1)C(c1ccc3c(c1)OCO3)C(C#N)=C(N)O2 (stereo not drawn),-0.622%
18,CCC(C(=O)Nc1cccc(C(F)(F)F)c1)c1ccccc1 (stereo not drawn),3.89%
19,Cc1ccc(C)c(Cn2nnc3c(=O)[nH]c(C4CCN(C(=O)c5cccs5)CC4)nc32)c1,-66.5%
20,CCCCNC(=O)CNC(=O)c1nn(-c2ccc(OC)c(Cl)c2)c(=O)c2ccccc12,9.5%
21,CCOc1ccc2nc(COC(=O)c3cccs3)c(C(=O)c3ccccc3)[n+]([O-])c2c1,6.46%

row,SMILES,"hERG current change (%, negative = inhibition) at 10uM"
1,O=C(Nc1ccccc1OC(F)F)c1cccc(S(=O)(=O)N2CCCC2)c1,-23.6%
2,CCCCN(CCCC)CCNC(=O)CN1C(=O)CSc2ccc(S(=O)(=O)N3CCCCC3)cc21,-74.7%
3,N=c1c(C(=O)NCc2ccc(F)cc2)cc2c(=O)n3ccccc3nc2n1Cc1cccnc1,-76.2%
4,CC(NC(=O)CSc1nc2c(cc1C#N)CN(C)CC2)c1ccccc1 (stereo not drawn),-20.3%
5,CCOC(=O)C1(CCCc2ccccc2)CCN(C(=O)C2CCCO2)CC1 (stereo not drawn),-25.7%
6,Cc1ccc(NC(=O)N2CCN(C(=O)c3ccco3)CC2)cc1Cl,-2.38%
7,Cn1nc(-c2ccc(Cl)cc2)c2cc(C(=O)N3CCN(C(=O)c4ccco4)CC3)sc21,-20.7%
8,Cc1ccc(Nc2nc(CSc3nnnn3-c3ccccc3)cs2)cc1,14.7%
9,CCOc1cccc2cc(-c3csc(NC(=O)CCC(=O)NCCN4CCCCC4C)n3)c(=O)oc12 (stereo not drawn),-34.9%
10,COc1ccc(-c2[nH]ncc2CN2CCC(C(=O)N3CCOCC3)CC2)c(F)c1,5.23%
11,CCOc1ccc(/C=N/NC(=O)C2(O)c3ccccc3-c3ccccc32)cc1,4.13%
12,COCCNC(=O)c1cc(-c2ccccc2)n(Cc2cc(C)no2)n1,0.26%
13,Cc1nc(-c2ccncc2)nc(NCCNc2ncccc2C(F)(F)F)c1Cl,6.57%
14,O=C(CN(Cc1ccccc1)S(=O)(=O)c1ccc(F)cc1)NCc1ccccn1,-10.6%
15,COc1ccc(CCNC(=O)C2CCN(S(=O)(=O)c3c(C)noc3C)CC2)cc1OC,-16.9%
16,CCCCC1CCCOC(C(=O)NCCNCCO)(C(F)(F)F)C1 (stereo not drawn),6.03%
17,CCn1cc(CNCc2cn(-c3ccccc3C)nc2-c2ccc(OC)c(F)c2)cn1,-22%
18,N#Cc1sc2nc(-c3cccs3)cc(-c3ccc(Cl)cc3)c2c1N,-2.05%
19,Cc1nn2c(NCC(C)C)c3c(nc2c1-c1ccccc1)CCC3,4.8%
20,O=C(Nc1ccccc1)C1CCN(C(=O)c2ccc([N+](=O)[O-])cc2)CC1,-71.4%
21,O=C(c1ccccc1)c1ccc2c(c1)OCCOCCOCCOCCO2,-65%

row,SMILES,"hERG current change (%, negative = inhibition) at 10uM"
1,CCc1nnc(NC(=O)CSc2nnc(-c3ccoc3C)n2-c2cccc(C)c2)s1,-58.3%
2,NC(=O)C1CCN(C(=O)c2cc3c(s2)CCCCC3)CC1,-6.51%
3,Fc1ccc(NC(=S)NC2CC3CCC(C2)N3Cc2ccco2)cc1 (stereo not drawn),-12.6%
4,Cc1ccc(C)c(S(=O)(=O)N2CCN(c3nc(-c4cccnc4)nc4ccccc34)CC2)c1,1.45%
5,CC(C)C(=O)NCCc1nc(-c2ccccc2Cl)no1,16.1%
6,O=C(NCCCc1ccncc1)C1CCC(=O)N(Cc2ccc(Cl)cc2)C1 (stereo not drawn),-61.1%
7,CCN1CCN(c2ccc(NC(C)=O)cc2Cl)CC1,-1.19%
8,O=C(CN1CCN(c2ccc(F)cc2)CC1)Nc1ccccc1Br,12.5%
9,C=CCOC(=O)C1=C(C)NC(C)=C(C(=O)OCC=C)C1c1ccc(C)o1,-27.4%
10,Cc1ccc(OCCCCNC(C)(C)C)c([N+](=O)[O-])c1.O=C(O)C(=O)O,-4.42%
11,Cc1ccc(-c2nnc(SCC(=O)N/N=C/c3ccccc3C(=O)O)n2C2CCCCC2)cc1,11.1%
12,COCCCNC(=O)[C@H]1N2C(=O)c3ccccc3C2SC1(C)C (stereo partly drawn),15.3%
13,CCOC(=O)c1c(CN(CC)CC)oc2cc(Br)c(O)cc12,-79.8%
14,CS(=O)(=O)NCCNc1ccc(C(F)(F)F)cc1[N+](=O)[O-],-6.08%
15,Cc1sc2ncnc(N/N=C/c3cccc(O)c3)c2c1C,-61.9%
16,CCOC(=O)C1(Cc2ccc(Cl)cc2)CCN(C(=O)C2CCCO2)CC1 (stereo not drawn),-33.2%
17,N#Cc1ccc(OCCN2C(=O)NC3(CCSC3)C2=O)cc1 (stereo not drawn),-57.2%
18,Cc1ccccc1S(=O)(=O)Cc1ccc(C(=O)N2CCN(c3ccccc3F)CC2)o1,-40.7%
19,O=C(NCCc1ccccc1Cl)C1CCC(=O)N(CCCc2ccccc2)C1 (stereo not drawn),-34.1%
20,CCOC(=O)n1c(=O)n(Cc2ccc(Cl)cc2Cl)c2ccccc21,-3.22%
21,Cc1cc(NCCN2CCOCC2)n2c(nc3ccccc32)c1C#N,-6.09%

row,SMILES,"hERG current change (%, negative = inhibition) at 10uM"
1,CC(C)Cn1c(NCCN(C)C)nc2c1c(=O)[nH]c(=O)n2C,10.1%
2,Cc1cccc(N2CCN(S(=O)(=O)c3ccc4c(c3)CCC(=O)N4)CC2C)c1 (stereo not drawn),-8.91%
3,C=CC1CN(C(=O)OCC(Cl)(Cl)Cl)C2CC3c4ccc(OC)cc4NC3C3CC1C2CO3 (stereo not drawn),-7.61%
4,CCCN1CCC(=O)N([C@H](COc2ccccc2)CC(C)C)CC1,-81.9%
5,CCCN1CCN(CCCNC(=O)Cn2ncc3c4ccccc4n(C)c3c2=O)CC1,-56.6%
6,O=C(CCN1CCCCC1)NCC(=O)Nc1ccc(Br)cc1C(=O)c1ccccc1,-77.6%
7,Cc1ccc(NS(=O)(=O)c2ccc3oc(=O)ccc3c2)cc1Cl,3.79%
8,Cc1ccc(NC(=O)CNC(=O)c2ccco2)cc1Cl,17%
9,COc1ccc(/C=N/n2cnc3c([nH]c4ccccc43)c2=O)cc1COc1ccccn1,-8.67%
10,CCOC(=O)C1(Cc2cccc(F)c2)CCN(C(=O)C2CCCO2)CC1 (stereo not drawn),10.2%
11,C[N+]1(CC(=O)OCCCC2CCCCC2)CCCC1.[I-],-8.31%
12,O=C(OCCCN=C1NS(=O)(=O)c2ccccc21)C1CC(=O)N(c2ccc(Cl)cc2)C1 (stereo not drawn),-58.7%
13,[N-]=[N+]=CC(=O)OC[C@H](N)C(=O)O,10.8%
14,COc1ccc2c(=O)c3c(=O)n(Cc4ccco4)c(-c4cc(OC)c(OC)c(OC)c4)nc3oc2c1,-16%
15,COc1ccc(S(=O)(=O)Cc2ccc(C(=O)NCCCN(C)c3ccccc3)o2)cc1,-59.4%
16,COCCNc1c2c(nc3c(-c4ccccc4)c(C)nn13)CCCC2,-1.34%
17,Cc1ccc(N2C(=O)NC3(CCCCC3)C2=O)cc1,9.24%
18,CCN1CCCC1CNC(=O)c1csc2c1CCCC2 (stereo not drawn),-38.9%
19,COc1cccc(C(C2C(=O)CC(C)(C)CC2=O)C2C(=O)CC(C)(C)CC2=O)c1,21.2%
20,Brc1cccc(OCCCCn2cncn2)c1,11.2%
21,CC(=O)OCCNc1cc(Sc2nc3ccccc3[nH]2)c2nonc2c1[N+](=O)[O-],-12.1%
